# Screening results deposited in PubChem BioAssay by several laboratories.
# Hits are enriched below; roughly 2.5% of the tested compounds scored in any of these assays.
# PG9 binder: PG9 antibody binding by small molecule; hit rate 0.43% among 360,000; inhibition, % at 6.7 µM; TR-FRET gp120-PG9 antibody binding; in the data active means inhibition above about 8.5%
# rCAG RNA binder: r(CAG) repeat RNA binding; TO-PRO-1 dye displacement fluorescence; inhibition, % at 3 µM; hit rate 1.3% among 370,000; AID 651821;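 active means inhibition above the plate cutoff, the mean of all test compounds on that plate plus 3 SD, cut at about 35% in these data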;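 further: 0% = DMSO alone and 100% = 100 µM mitoxantrone as full dye displacement; higher means more dye released from RNA so lower well fluorescence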
# ABCB6 inh 2: human ABCB6 transporter inhibition; Q9NP58; K562-ABCB6 porphyrin accumulation, flow cytometry, 1 h; stronger effect = lower value; fluorescence ratio to DMSO, % at 10 µM; hit rate 0.19% among 360,000; AID 602162;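 active means fluorescence ratio to DMSO below 75%, the collection mean minus 3 SD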;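 further: signal is porphyrin accumulated inside mitochondria; 100% equals median channel fluorescence of DMSO control wells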
# Exocytosis inh: blocks lytic granule exocytosis. TALL-104 LAMP-1 surface exposure, flow cytometry; cells stimulated with thapsigargin and PMA. hit rate 0.66% among 360,000. AID 651702. inhibition, % at 10 µM;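 active means inhibition above about 55%, limit read from the data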
# Starred values were filed as active, the others as inactive; i = inactive; . = not tested or not shown.
SMILES,PG9 binder,rCAG RNA binder,ABCB6 inh 2,Exocytosis inh
COC(=O)CCSCC(=O)N1N=C(c2ccc(Br)cc2)CC1c1cccc(OC)c1OC (configuration not stated),1,3,95,3
CC(=O)c1c(C)[nH]c(C(=O)OCC(=O)NC(C)c2ccccc2)c1C (configuration not stated),-1,1,94,7
CC(=O)CCC(=O)N1CCC(n2nccc2NC(=O)c2ccccc2C)CC1,-1,-3,101,3
CCOc1ccc(C2C(C(=O)c3ccco3)=C(O)C(=O)N2CCCn2ccnc2)cc1 (configuration not stated),8,4,99,-2
Cc1cccc(OCc2n(CC(=O)OC3CC(C)CCC3C(C)C)c3ccccc3[n+]2C)c1 (configuration not stated),.,.,96,89*
OC[C@@H]1CN(Cc2ccc(Cl)cc2)C[C@H](n2cnc3c(NC4CC4)ncnc32)O1,1,0,96,-4
CCCOc1ccc(/C=C/C(=O)NCc2ccccc2)cc1,0,-5,103,-1
O=C(CN1CCC(NC(=O)NC2CCCC2)CC1)Nc1ccc2c(c1)OCCO2,.,0,.,.
Cc1sc2nc(SCC(=O)Nc3c(C)n(C)n(-c4ccccc4)c3=O)n(C)c(=O)c2c1C,-3,0,95,-1
COC(=O)[C@]1(Cc2ccccc2)NC=C(C(=O)c2ccccc2)[C@@H]1c1cccs1,-1,11,.,.
CC1CCC(C(C)C)C(OC(=O)C[n+]2cc(-c3ccc(Cl)cc3)n3c2CCC3)C1 (configuration not stated),1,10,93,64*
O=C(COC(=O)c1ccccc1C(=O)c1ccc(Cl)cc1)NCCc1ccccc1,-2,1,97,6
C/C(CC(=O)Nc1ccc(Cl)c(C(F)(F)F)c1)=N\NC(=O)c1cc2ccccc2cc1O,-2,51*,98,0
O=C(OCc1cn(Cc2ccc(F)c(F)c2)nn1)N1CCCC1,.,0,.,.
COc1ccccc1C(=O)NC(=S)Nc1ccc(NC(=O)c2ccco2)cc1,2,4,94,68*
O=S1(=O)C=C(SCCN2CCCCC2)c2ccccc21,1,-1,94,63*
Cc1ccc(C(=O)C2=C(O)C(=O)N(CCCn3ccnc3)C2c2ccc(OC(C)C)cc2)o1 (configuration not stated),41*,4,100,4
CC1=NOC(=O)/C1=C\c1ccc(-c2cccc(Cl)c2)o1,.,.,120,100*
S=C1Cc2ccccc2N1,0,44*,104,94*
CS(=O)(=O)c1ccc(C(=O)OCc2nnc(-c3ccc(Cl)cc3)o2)cc1[N+](=O)[O-],.,.,99,60*
CCOC(=O)N1CCN(C(=O)C[C@H]2C[C@@]3(C(=O)OC)C(=C[C@H](C(C)(C)C)O[C@@H]3C)N(Cc3ccco3)C2=O)CC1,.,-1,.,.
CC1=NN(c2nc(N)nc(/C(C#N)=C/c3ccc([N+](=O)[O-])o3)n2)C(C)(C)C1,-1,7,i,83*
Cc1cc(N/N=C/c2c(O)ccc3ccccc23)nc(-c2ccccc2O)n1,0,16,91,96*
COc1ccccc1CN1CC(C(=O)N2CCC(C(=O)c3ccccc3)CC2)CCC1=O (configuration not stated),0,-3,105,11
C/C(=N\Nc1cc(-c2ccccc2)nc(-c2ccc(Br)cc2)n1)c1cccc(N)c1,-2,43*,109,-1
SMILES,PG9 binder,rCAG RNA binder,ABCB6 inh 2,Exocytosis inh
Fc1c(F)c(-n2nnc3ccccc32)c(F)c(F)c1Cl,-1,-3,96,13
COc1ccc(S(=O)(=O)N2CCC(C(=O)NCc3ccccn3)CC2)cc1OC,1,-2,101,-2
CCCCN(C)CCNC(=O)C1CCN(S(=O)(=O)c2cccc3nsnc23)CC1,1,-1,100,-1
CC(C)c1c(C(=O)N/N=C/c2ccc(C(F)(F)F)cc2)nnn1-c1nonc1N,-2,4,98,3
Cc1ccc2[nH]c(O)c(N=NC(=O)c3ccc(NS(=O)(=O)c4cccs4)cc3)c2c1,0,11,97,-2
CC(=O)Oc1ccc(C(=O)Nc2ccccc2NC(=O)c2ccc(OC(C)=O)cc2)cc1,-2,-1,98,58*
S=c1[nH]nc(-c2ccncc2)n1/N=C/C=C/c1ccco1,-1,15,106,0
COc1cc(/C=C/C(=O)OCC(=O)c2ccc(OC(F)F)cc2)ccc1O,-1,9,96,67*
CCOC(=O)N1CCN(S(=O)(=O)N2CCCC(C(=O)NCc3cccc(OC)c3)C2)CC1 (configuration not stated),1,-5,91,-2
COc1cc(/C=C2\SC(=Nc3ccccc3)N(CCc3c[nH]c4ccccc34)C2=O)ccc1OC(C)C(=O)O (configuration not stated),-1,31,73*,0
Cn1c2ccccc2c2ccc3c(c21)C(=O)C=CC3=O,-2,33,125,106*
CC(/C=N/n1c(COc2ccccc2)n[nH]c1=S)=C\c1ccccc1,2,41*,101,3
CCCCCCOc1ccc(/C(C)=N/NC2=NCCN2)cc1,-1,12,103,59*
CC(=O)OC[C@]12CC[C@H]3[C@@](C)(CC[C@H]4C(C)(C)CCC[C@]34C)[C@@H]1CC(C1=CC(=O)OC1O)O2 (some centres not stated),-1,18,95,86*
COc1ccc(NC(=O)CC23CC4CC(C2)CC(n2nnc(C)n2)(C4)C3)cc1,1,-7,96,-1
COC(=O)c1c(-c2ccco2)csc1NC(=O)C1CC=CCC1C(=O)O (configuration not stated),9.7*,23,118,-1
COc1ccc(C2=CC(=O)N(Nc3ccccc3)C2=O)cc1,-2,5,91,3
O=S(=O)(/C(=C\c1ccc(C(F)(F)F)cc1)c1nc2ccccc2[nH]1)c1ccccc1,.,.,94,70*
Cc1nnc(SCC(=O)Nc2cccc([N+](=O)[O-])c2)n1CC1CCCO1 (configuration not stated),-2,1,94,-4
O=C(Nc1ccccc1C(=O)O)c1ccc(Cl)c(S(=O)(=O)N2CCOCC2)c1,1,28,118,-2
Clc1ccc2c(NCc3ccccn3)ncnc2c1,-1,3,94,1
C=CCC(Nc1ccccc1)C12C=CC(O1)C(C(=O)OC)=C2C(=O)OC (configuration not stated),-1,-3,93,90*
COc1cccc(CN(c2ccccc2C(=O)O)S(=O)(=O)c2ccc(C)cc2)c1,-3,15,108,-21
CCOc1ccccc1/C=C(\C(=O)O)c1ccc(S(=O)(=O)N2CCCCC2)s1,-3,45*,101,-3
O=C1CCN(CCc2ccccc2)CCN1[C@H](CSc1ccccc1)c1ccccc1,-3,-4,97,10
Cc1cc(C)cc(NS(=O)(=O)c2c(C(=O)N3CCOCC3)c(C)n(C)c2C)c1,0,0,96,0
O=C(COC(=O)CN1C(=O)C(=O)c2ccccc21)OCN1C(=O)c2ccccc2C1=O,0,3,97,6
C[C@@H](C(=O)NCCc1c[nH]c2ccccc12)[C@@H]1C[C@@]1(C)[C@@H](NC(=O)OCc1ccccc1)c1ccccc1,0,11,74*,1
C#CCOCCOCCOCCNc1nc(N2CCN(C(=O)CCCCCCCCCCNC(=O)[C@H](CO)n3cc(CCCSC)nn3)CC2)nc(N2CCN(C(=O)CCCCCCCCCCNC(=O)[C@H](CO)n3cc(CCCSC)nn3)CC2)n1,0,16,74*,-6
Cc1nn(C)c(C(=O)Sc2cccc(Cl)c2)c1[N+](=O)[O-],-1,-3,94,64*
